In the library only some 2.8% were active in any assay of this set; here they are far more common.
Pol iota inh = inhibitors of human DNA polymerase iota. Pol iota fluorescent replication assay, 10 min. Potency, µM (top dose mostly 115 µM), without a hit: top-dose activity, negative = inhibition, hits mostly inhibitors. Q9UNA4. 390,000 compounds, 1% hits; also: potency is read from the fitted curve at half-maximal effect
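Fluorescent replication assay read twice, at 0 min and 10 min after adding 50 nM (final) substrate. Enzyme (10 nM) and compounds were first incubated 15 min at room temperature; enzyme-free buffer wells were negative controls.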
PI5P4K alpha inh = blocks human PI5P4K alpha kinase activity. P48426. PI5P4Kalpha enzyme, ADP-Glo luminescence, 60 min; stronger effect = lower value. max response, %. 330,000 compounds, 1.2% hits; active = max response of -50% or lower; inconclusive = between -30% and -50%; inactive = -30% or higher; also: value at the top dose of about 77 µM; % is scaled to controls: 0 for no effect and ±100 for the full control effect
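Reactions run in 0.038 M HEPES pH 7.4, 0.28 mM EGTA, 0.1% CHAPS and 5% DMSO, with PI5P4Kalpha, substrate, compound and 5 microM ATP final, one hour at room temperature. Readout is ADP-Glo luminescence.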
POLK inh = inhibitors of human DNA polymerase kappa | Q9UBT6 | purified Pol kappa, fluorescent DNA synthesis assay, 10 min | 400,000 compounds, 0.53% hits | Potency, µM (top dose mostly 107 µM), without a hit: top-dose activity, negative = inhibition, actives largely listed as inhibitors; also: potency is read from the fitted curve at half-maximal effect; % is scaled to controls: 0 for no effect and ±100 for the full control effect
Target sequence (Q9UBT6 whole entry, looked up): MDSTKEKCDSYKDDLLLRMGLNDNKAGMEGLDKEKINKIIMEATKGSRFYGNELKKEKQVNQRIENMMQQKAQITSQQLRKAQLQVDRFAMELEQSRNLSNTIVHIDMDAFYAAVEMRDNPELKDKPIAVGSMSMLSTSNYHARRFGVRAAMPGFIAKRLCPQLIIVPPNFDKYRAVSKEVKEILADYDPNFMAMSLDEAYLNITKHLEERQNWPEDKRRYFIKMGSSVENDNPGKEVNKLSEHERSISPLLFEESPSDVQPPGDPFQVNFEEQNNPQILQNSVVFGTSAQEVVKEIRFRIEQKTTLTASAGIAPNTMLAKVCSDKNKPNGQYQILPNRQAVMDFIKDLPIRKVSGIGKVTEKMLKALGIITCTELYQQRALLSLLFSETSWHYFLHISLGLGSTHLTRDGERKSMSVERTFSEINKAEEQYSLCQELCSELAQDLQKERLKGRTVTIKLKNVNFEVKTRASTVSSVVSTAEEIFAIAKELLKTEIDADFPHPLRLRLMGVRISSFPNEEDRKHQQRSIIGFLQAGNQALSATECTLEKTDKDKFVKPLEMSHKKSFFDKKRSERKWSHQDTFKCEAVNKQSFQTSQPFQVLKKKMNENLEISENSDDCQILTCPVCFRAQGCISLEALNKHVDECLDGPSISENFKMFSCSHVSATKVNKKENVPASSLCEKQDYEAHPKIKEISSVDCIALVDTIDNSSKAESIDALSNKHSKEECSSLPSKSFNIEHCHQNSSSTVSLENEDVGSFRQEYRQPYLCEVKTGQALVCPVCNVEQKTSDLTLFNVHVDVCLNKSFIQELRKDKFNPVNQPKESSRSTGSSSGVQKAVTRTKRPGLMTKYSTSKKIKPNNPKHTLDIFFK
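Kinetic fluorescence readout at 0 and 10 min followed reaction start with substrate at 50 nM final. Beforehand, enzyme (10 nM Pol kappa) stood 15 min with compound at room temperature; buffer-only wells were negative controls.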
PI4K2A block = blocks human PI4K2A kinase activity. purified PI4K2A, ADP-Glo luminescence, 1 h; stronger effect = lower value. activity change, negative = inhibition, % at 76.9 µM. 420,000 compounds, 0.13% hits. AID 1346378; in the data active = activity change below about -50%; inconclusive = mostly about -30% to -49%;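 also: -100% = wells without enzyme as full effect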
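ADP-Glo luminescence measured ADP generated by PI4K2A enzyme (4 ug/mL before mixing) with 1.2 mM PI substrate (pre-mix) and 300 microM ATP (pre-mix). Tris pH7.5 buffer with MgCl2, Triton X-100; 1 h reaction at ambient temperature.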
POLB inh = blocks human DNA polymerase beta activity; 340,000 compounds, 1.3% hits; Potency, µM (series often up to 114 µM), for inactives: top-dose activity change, negative = inhibition, most hits filed as inhibitors; Pol beta primer extension/strand displacement, fluorescence kinetic; AID 485314; P06746; also: potency is read from the fitted curve at half-maximal effect; % is scaled to controls: 0 for no effect and ±100 for the full control effect
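Kinetic readout of DNA synthesis with strand displacement by Pol beta. Compound and 10 nM enzyme sit 15 min at room temperature; 50 nM substrate starts the reaction, read immediately and at 10 min.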
Pol eta inh = inhibitors of human DNA polymerase eta; Q9Y253; recombinant Pol eta, fluorescent DNA replication assay; Potency, µM (titrated, usually from 114 µM), without a hit: at the highest dose activity change, negative = inhibition, hits mostly inhibitors; 390,000 compounds, 1.2% hits; AID 588591; also: potency is read from the fitted curve at half-maximal effect; % is scaled to controls: 0 for no effect and ±100 for the full control effect
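Pol eta (10 nM) was preincubated with compounds for 15 min at room temperature, after which fluorescent replication substrate (50 nM final) was added to start the reaction. Fluorescence was read kinetically at 0 and 10 min.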
TbPGK inh = TbPGK inhibition, hit validation; Potency, µM (series often up to 57.5 µM), inactives show at the highest dose activity change, negative = inhibition, actives largely listed as inhibitors; 500 compounds, 79% hits; TbPGK coupled GAPDH assay, Kinase-Glo luminescence; shares compounds with POLK inh; also: potency is read from the fitted curve at half-maximal effect; % is scaled to controls: 0 for no effect and ±100 for the full control effect; nearly all actives have a fitted effect of over 65% in size
POLI cherry-pick = Inhibitors of human DNA polymerase iota, confirmation | shares compounds with POLK inh | Pol iota primer extension, TAMRA/BHQ fluorescence | Potency, µM, most hits filed as inhibitors | 1,500 compounds, 77% hits | AID 720496; also: potency is read from the fitted curve at half-maximal effect
* marks the source's active call; other numbers are inactive results; i = inactive; u = inconclusive; x = no result given; [ ] = dose if it differs, or a comment. Unless noted, calls follow the shape of the dose curve; as a rule, active = well fitted curve in the direction sought with a large enough effect; inconclusive = small, poorly fitted or top-dose-only effect, or another doubt; inactive = no such curve, though single readings can be large; an effect the other way counts as inactive or inconclusive.

SMILES | Pol iota inh | PI5P4K alpha inh | POLK inh | PI4K2A block | POLB inh | Pol eta inh | POLI cherry-pick | others
COc1cc(C=O)cc(OC)c1[N+](=O)[O-] | 11% | x | -4% | x | x | x | x
COc1ccccc1CCNC(=O)c1cc(-c2ccncc2)nc2ccc(Br)cc12 | 42% | u | -26% | 1 | -14% | 45µM* | u
O=C(COC(=O)c1ccccc1[N+](=O)[O-])c1ccc2c(c1)OCO2 | 41% | -20 | -10% | u | x | u | x | TbPGK inh=9.2µM*
O=C(Nc1cc(S(=O)(=O)N2CCOCC2)ccc1N1CCCC1)c1cc2c(s1)CCCC2 | x | x | x | -2 | x | x | x
COc1ccc([C@H]2CC(=O)c3c(O)cc(O)cc3O2)cc1O | 44% | -5 | 0% | 2 | -20% | -21% | x
COc1ccc(S[C@]2(C(=O)N3CCCC3)CC(=O)N(c3ccccc3OC)[C@@H]2c2ccc(OC)cc2)cc1 | x | x | x | -6 | x | x | x
c1ccc2c(N=NN3CCCCC3)ccnc2c1 | 27% | x | -23% | x | x | x | x
COc1ccc2nc(NC(=O)c3ccoc3C)sc2c1 | -10%[58.9 µM] | x | -10% | -85* | -1% | 5% | x | TbPGK inh=10µM*
CCCCC[C@H](O)/C=C/[C@@H]1[C@@H](C/C=C\CCCC(=O)OC)[C@@H](O)C[C@H]1O | 1.3µM* | 1 | -10% | 2 | 24% | u | x | TbPGK inh=4%
CCN(CC)CCCNc1nc2cc(OC)c(OC)cc2c2nc(-c3ccccc3)nn12 | 7.9µM* | 3 | u | 4 | 11µM* | u | 38*
COc1cc(/C=C(\C#N)C(=O)Nc2cccc(C(=O)O)c2)ccc1OCc1ccc(Cl)cc1 | u | -10 | u | -3 | 10µM* | 56µM* | u
O=C(CSc1ncnc2ccccc12)c1ccco1 | 111% | -21 | -4% | 0 | -6% | 14% | x
COc1cc(OC)c(OC)cc1CNCCSc1nnnn1-c1ccccc1 | 53% | x | -1% | -3 | 7% | -16% | x
CCCCCCC(=O)N1C/C=C\C(c2ccc(OC)cc2)N(Cc2ccc(F)cc2)C(=O)C1Cc1ccccc1 (stereo not drawn) | -20% | x | -25% | x | x | x | x
Cc1nnsc1C(=O)N/N=C/c1c(F)cccc1Cl | 90% | -3 | 0% | 1 | 0% | -24% | x
CN(C)CCNC(=O)CCCN1C(=O)c2cccnc2Oc2ccc(Cl)cc21 | 10% | x | -3% | -2 | -16% | -25% | x
Cc1ccc(S(=O)(=O)C(CNC(=O)COc2ccccc2)c2cccs2)cc1 (stereo not drawn) | 1% | x | -7%[60.1 µM] | 2 | 13µM* | -14% | x | TbPGK inh=u
CCOc1ccc(-c2nc(SCC(=O)Nc3cc(F)ccc3F)n3[nH]c(=O)cc3n2)cc1 | 0% | x | 15% | -1 | 4.5µM* | -6% | x | TbPGK inh=5.8µM*
COC(=O)c1[nH]c2ccc(Cl)cc2c1NC(=O)c1ccccc1[N+](=O)[O-] | 14% | 4 | -29% | 0 | 11%[57.1 µM] | -11% | x
Cc1ccc(C(=O)Nc2ccc(Cl)c(-c3nc4ncccc4o3)c2)c(C)c1 | 35% | x | 0% | -1 | 17% | -16% | x
O=C(C[N+]12CN3CN(CN(C3)C1)C2)c1ccc(Br)cc1 | -7% | x | -17% | x | x | x | x
COc1ccc2c(C)c(CC(=O)NCc3ccc(C)cc3)c(=O)oc2c1OC | 7% | x | 10% | 0 | 3% | -11% | x
COc1ccccc1-c1cc(C(=O)Nc2sc3c(c2C#N)CCC(C)C3)c2ccccc2n1 (stereo not drawn) | 5% | -6 | -10% | -18 | -14% | -8% | x
O=C(O)C1C2CCC(C2)C1C(=O)NCc1ccco1 (stereo not drawn) | -5% | -1 | -1% | -3 | 11% | -3% | x

Bioassay records (PubChem BioAssay)
